Results: PubChem BioAssay (NCI)
The panel holds about 83,000 compounds, 20% with a hit somewhere; the sample as a whole holds those more often.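 The endpoint reported here, percent growth, reads 100 for growth as untreated, 0 for no net growth and -100 for all cells dead.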 A number with no mark means an inactive call. The source made the active and inactive calls.

What follows are compounds tested on SN12C renal (assay: NCI-60 one-dose screen, 48 h (100 = growth as untreated, 0 = no growth, -100 = all killed)). Settings: 10 µM unless noted.
Method: Growth inhibition of the SN12C human tumor cell line is measured as a screen for anti-cancer activity. Cells are grown in 96 well plates and exposed to the test compound for 48 hours. Compounds are tested at a single concentration, which is 10^-5 M for most compounds. The reported endpoint is percent growth (GI% or GIPRCNT), where numbers from 0 - 100% represent growth inhibition, and numbers from -100% - 0 represent cell death. For example, a value of 40 represents 60% growth inhibition. A value of 0 means no net growth occurred over the course of the experiment. A value of -40 indicates 40% of cells at the beginning of the experiment died by the end of the experiment. A value of -100 means all cells are dead at the end of the experiment.
NCI-60 Human Tumor Cell Lines Screen was performed using the standard one-dose NCI protocol, which is described in more detail at https://dtp.cancer.gov/discovery_development/nci-60/default.htm.
Compounds with GIPRCNT values below 10 were considered active. Activity score was based on GIPRCNT using the following formula: […]
Score is 0 for GIPRCNT values of 100 or above, 50 for GIPRCNT values of 0, and 100 for GIPRCNT values of -100.

| Compound | growth |
| --- | --- |
| Cc1nnc2c(Cc3ccccc3)nc3ccccc3n12 | 99.6% |
| O=C1Nc2cc(Cl)ccc2/C1=C\c1c(-c2ccc(F)cc2)nc2ccccn12 | 19.1% |
| COc1cc(-c2n/c(=C\c3c(O)[nH]c4ccc(Cl)cc34)cc3c2=Nc2ccccc2-3)ccc1F | 3.41% (active) |
| N=C(N)c1ccc(OCCCCCCCCCCOc2ccc(C(=N)N)cc2)cc1 | -96.3% (active) |
| Nc1ccccc1NC(=O)c1ccc(-n2nc(-c3ccccc3)c3ccccc32)cc1 | 52.3% |
| NC(=O)Nc1ccc(-n2cnc3cc(-c4ccc(O)cc4)ccc32)cc1 | 94% |
| N#CC1C(C#N)C2c3ccccc3C=CN2C1C(=O)c1ccc(Br)cc1 (stereo not given) | 88.6% |
| C#CCNC(=O)[C@]1(C)CC[C@]2(C)CC[C@@H]3C(=CC[C@H]4[C@@]3(C)CC[C@H]3C(C)(C)C(=O)CC[C@]43C)[C@@H]2C1 | 97.9% |
| COc1cc(/C(C)=C(\c2ccc(Cl)cc2)c2ccc(OCCN(C)C)cc2)ccc1F | 73.8% |
| COc1cc(/C=N/O)nc(-c2ccccn2)c1 | 15.5% |
| COc1cc2nc(-c3ccc(C(F)(F)F)cc3)cc(OCCCN3CCCC3)c2cc1OC | 44.5% |
| CC(Sc1nc2ccccc2c(=O)n1CCc1ccc(S(N)(=O)=O)cc1)C(=O)Nc1ccc(Cl)cc1 (stereo not given) | 86.2% |
| CC(=O)OC[C@]12CC[C@@H](C(=O)CBr)[C@@H]1[C@H]1CC[C@@H]3[C@@]4(C)CC[C@H](OC(C)=O)C(C)(C)[C@@H]4CC[C@@]3(C)[C@]1(C)CC2 | 87% |
| O=C(/C=C/c1c(-c2ccc(Cl)cc2)nn(-c2ccccc2)c1C(F)(F)F)c1ccc(Cl)cc1 | 88.1% |
| O=C1c2ccc3c4c(ccc(c24)C(=O)N1CCCNCc1ccccc1F)C(=O)N(CCCNCc1ccccc1F)C3=O | -75.7% (active) |
| CN1C(N2CCN(S(=O)(=O)c3ccccc3)CC2)=NS(=O)(=O)c2ccccc21 | 90.7% |
| CN(C)c1ccc(C2C(C#N)=C(/N=C/c3ccccc3)Oc3c2ccc2ccccc32)cc1 (stereo not given) | 78% |
| COc1cc2nc(-c3ccc(Cl)cc3)cc(OCCCN3CCCCC3)c2cc1OC | 41.8% |
| Oc1c(Cl)cc(Cl)c(Cl)c1CNCCNCc1c(O)c(Cl)cc(Cl)c1Cl | 36.2% |
| O=C(C[n+]1cccc2ccccc21)c1ccc(O)c(O)c1 | 72.4% |

| Compound | growth |
| --- | --- |
| COc1cccc(-c2nc3occn3c2-c2ccnc(NCCNS(=O)(=O)c3cccc4ccccc34)n2)c1 | 103% |
| CCN(c1ccccc1)S(=O)(=O)c1cc([N+](=O)[O-])ccc1Cl | 60.7% |
| O=C(c1nc2ccccc2[nH]1)C1C(c2ccc(Br)cc2)C2CC3CCCC[C@H]3N2[C@@]12C(=O)Nc1cc(Cl)ccc12 (stereo not given in full) | 39.7% |
| C=C1C(=O)O[C@H]2[C@H]1CC/C(CNC(=O)c1cccc3ccccc13)=C\CC[C@@]1(C)O[C@@H]21 | 25% |
| Cc1ccc(NS(=O)(=O)c2ccc(-c3cnc(C4CC4)o3)cc2)cc1C(F)(F)F | 88.6% |
| COc1cc(C2=C(c3cn(C)c4ccccc34)COC2=O)cc(OC)c1OC | 25% |
| CC(=O)[C@@H]1CC[C@]2(CO)CC[C@]3(C)[C@H](CC[C@@H]4[C@@]5(C)CCCNC(C)(C)[C@@H]5CC[C@]43C)[C@@H]12 | 91.2% |
| COC(=O)/C=C1\S/C(=N\NC(=O)c2cc3ccc2/C=C\c2ccc(cc2)/C=C\3)N(Cc2ccccc2)C1=O | 61.2% |
| Cc1nc2sccn2c1-c1cn2ccsc2n1 | 93.6% |
| COc1ccc2c(c1)oc1c(C)c3c(c(C)c12)C(=O)N(CCN1CCOCC1)C3=O | 93.2% |
| Cc1nc(N)nc(N[C@@H](C)c2nc3cccc(NCc4ccc(C(=O)NO)cc4)c3c(=O)n2-c2ccccc2)n1 | 84.5% |
| N#CC1=C(N)Oc2c(ccc3ccccc23)C1c1ccccc1Cl (stereo not given) | 22.2% |
| CCOc1ccc(Nc2nc(-c3ccc4c(c3)NC(=O)CO4)cs2)cc1 | 78.6% |
| COC(=O)C1=C(C(=O)ON)C2C=CC1(C(Cc1ccccc1)Nc1ccccc1)O2 (stereo not given) | 87.4% |
| COc1c(Cl)c2c(c(OC)c1OC)-c1ccc(SC)c(=O)cc1[C@@H](NC(=O)OCC(F)(F)F)CC2 | 24.2% |
| C=C(C)[C@@H]1CC[C@]2(C(=O)N3CCN(C)CC3)CC[C@]3(C)[C@H](CC[C@@H]4[C@@]5(C)C/C(=C/c6ccncc6)C(=O)C(C)(C)[C@@H]5CC[C@]43C)[C@@H]12 | 47.1% |
| O=C(Nc1ccc(Cl)cc1)c1cc(NCc2cc(O)ccc2O)ccc1O | 76.1% |
| CCSCC1CC(O)(c2ccccc2)CC(c2ccc(F)cc2)O1 (stereo not given) | -68.9% (active) |
| Cc1ccc(C(=O)/C(=C\c2ccc([N+](=O)[O-])cc2)S(=O)Cc2ccc(Cl)cc2)cc1 (stereo not given) | -15.6% (active) |
| O=C(CCN1CCCC1)Nc1ccc2c(NCc3ccccc3)c3ccccc3nc2c1 | -5.99% (active) |
